The list is not random: actives were taken first. Their share in the collection is about 5.7%.
BAZ2B inh: blocks human BAZ2B; AlphaScreen BAZ2B-H3K14Ac peptide displacement; Potency, µM (top dose mostly 114 µM), hits mostly inhibitors; hit rate 4.4% among 360,000; AID 504333; further: nearly all actives have a fitted effect of over 60% in size
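In this displacement format the biotinylated H3(5-23) peptide acetylated at Lys14 serves as ligand at 50 nM, with BAZ2B at 50 nM in PBS pH 7.4 containing 0.01% Tween-20. Donor and acceptor beads are 10 ug/mL final.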
HP1b chromo inh: blocks HP1-beta chromodomain binding to methylated histone tails | AlphaScreen HP1-beta / biotin-H3K9me3 peptide binding | Potency, µM (top dose mostly 114 µM), usual class: inhibitors | hit rate 0.56% among 390,000; further: nearly all actives have a fitted effect of over 70% in size
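AlphaScreen: HP1-beta (50 nM) preformed 30 min with biotin-H3(1-18)K9me3 peptide (50 nM) in PBS pH 7.4, 0.01% Tween-20. Compound added for 30 min at RT, then streptavidin donor/nickel chelate acceptor beads (10 ug/mL) for 30 min.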
L3MBTL1 inh: inhibitors of human L3MBTL1; hit rate 0.66% among 230,000; Q9Y468; Potency, µM (doses to about 57.1 µM), most hits filed as inhibitors; AlphaScreen L3MBTL1–H3K9me1 peptide binding; further: nearly all actives have a fitted effect of over 60% in size
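AlphaScreen proximity signal between nickel-chelate acceptor and streptavidin donor beads (final 10 ug/mL) reports binding of 50 nM L3MBTL1 to 75 nM biotin-H3 K9me1 peptide; complex incubated with compounds 30 min at room temperature; cefsulodin titration as control.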
PI5P4K alpha inh: inhibitors of human PI5P4K alpha; P48426; PI5P4Kalpha enzyme, ADP-Glo luminescence, 60 min; stronger effect = lower value; max response, %; hit rate 1.2% among 330,000; active means max response of -50% or lower; inconclusive means between -30% and -50%; inactive means -30% or higher; further: value at the top dose of about 77 µM
Target sequence (P48426 whole entry, looked up): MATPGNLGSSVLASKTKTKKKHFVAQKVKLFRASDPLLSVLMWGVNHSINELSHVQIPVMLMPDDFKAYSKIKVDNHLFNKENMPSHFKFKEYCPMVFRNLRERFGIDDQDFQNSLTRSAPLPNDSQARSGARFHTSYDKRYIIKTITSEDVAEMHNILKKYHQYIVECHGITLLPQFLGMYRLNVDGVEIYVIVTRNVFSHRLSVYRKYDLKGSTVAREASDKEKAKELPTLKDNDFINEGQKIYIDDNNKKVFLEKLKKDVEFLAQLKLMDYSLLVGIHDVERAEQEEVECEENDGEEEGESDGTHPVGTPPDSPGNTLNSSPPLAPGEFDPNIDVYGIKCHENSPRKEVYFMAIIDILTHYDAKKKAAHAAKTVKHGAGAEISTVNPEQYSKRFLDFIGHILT
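Enzyme plus substrate dispensed, test compounds pinned in, then ATP (5 microM final) added. After 60 min at RT, ADP-Glo reagent 1 for 45 min and reagent 2 for 30 min preceded luminescence imaging.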
KDM4E inh: inhibitors of human JMJD2E histone demethylase; B2RXH2; JMJD2E catalytic domain, FDH-coupled NADH fluorescence (FDH is formaldehyde dehydrogenase); Potency, µM (top dose mostly 57.1 µM), most hits filed as inhibitors; hit rate 1.6% among 230,000; AID 2147; active means well fitted inhibition curve with a large enough effect, not every such curve was filed as active; inconclusive means small, poorly fitted or top-dose-only effect, or another doubt; inactive means no such curve, though single readings can be large or run the other way; further: nearly all actives have a fitted effect of over 50% in size
JMJD2A Tudor inh: inhibitors of human JMJD2A Tudor domain. O75164. AlphaScreen JMJD2A-Tudor / H3K4me3 peptide binding. Potency, µM (highest dose often 114 µM), hits mostly inhibitors. hit rate 4.4% among 390,000. AID 504339; further: nearly all actives have a fitted effect of over 50% in size
Numbers stand for hits; – = inactive; ? = inconclusive; · = no result shown; [ ] = dose if it differs, or a comment. Unless noted, the call rests on the fitted dose curve; in most records, active means well fitted inhibition curve with a large enough effect; inconclusive means small, poorly fitted or top-dose-only effect; inactive means no such curve, though single readings can be large or run the other way.

SMILES	BAZ2B inh	HP1b chromo inh	L3MBTL1 inh	PI5P4K alpha inh	KDM4E inh	JMJD2A Tudor inh
CC(NC(=O)c1ccc(Cn2cc([N+](=O)[O-])cn2)cc1)c1ccccc1 (configuration not stated)	–	–	–	–	–	50µM
CCC(=O)N1CCCc2cc(S(=O)(=O)N3CCC(C(=O)NCc4ccc(F)cc4)CC3)ccc21	–	–	·	·	·	56µM
COCCCn1c(=S)[nH]c2ccc(N3CCOCC3)cc2c1=O	–	–	–	–	?	?
CN(C)S(=O)(=O)c1cccc(NC(=O)COC(=O)c2cccn2C)c1	·	–	–	–	–	–
Cc1ccc(/C=c2\sc3nc(-c4ccccc4Br)nn3c2=O)o1	50µM	–	·	?	–	50µM
CCN(CC)C(=O)c1c(-c2ccccc2)c(-c2ccccc2)nn(CC)c1=O	–	–	·	·	·	–
Cc1cccc(C)c1NC(=O)CN(C)C(=O)c1ccc(N2C(=O)CCC2=O)cc1	–	–	–	–	·	–
S=c1nc(-c2ccco2)[nH][nH]1	?	?	·	–	?	7.08µM
Cc1ccc(S(=O)(=O)N2CCCc3cc(NS(=O)(=O)c4cccc(Cl)c4)ccc32)cc1	–	–	·	·	·	–
COC(=O)c1cc(C(=O)c2c(C)cc3ccccn23)cc([N+](=O)[O-])c1	?	?	·	–	·	45µM
Oc1ccc(-c2cn3ccccc3n2)cc1O	79.4µM	?	·	–	·	25.1µM
CCn1cc(/C=N\NC(=O)Cc2ccc(Cl)cc2)cn1	–	–	–	–	–	–
COc1ccccc1N1CCN(C/C(C)=C/c2ccccc2)CC1	56µM	–	·	·	–	–
O=C(CSc1n[nH]c(-c2ccc(F)cc2)n1)NCc1ccccc1Cl	–	–	·	·	·	–
O=C(N/N=C/c1ccccc1O)NC12CC3CC(CC(C3)C1)C2	–	–	·	–	·	–
O=C(/C=C/c1ccco1)N1CCc2ccccc21	·	–	–	?	–	–
CCOC(=O)c1c(C)[nH]c(C)c1S(=O)(=O)N1CCC(C(=O)N2CCN(c3cc(C)ccc3C)CC2)CC1	–	–	·	·	·	?
O=C(O)COc1ccccc1/C=C1\SC(=Nc2ccc(F)cc2)N(c2ccc(F)cc2)C1=O	79µM	–	–[2.29 µM]	–	–	–
Cc1ccc(C(=O)N/C(=C\c2ccc(-c3ccccc3[N+](=O)[O-])o2)C(=O)NCCCN(C)C)cc1	?	–	·	–	·	?
CCCCN1CCc2nc(N3CCN(C)CC3)ncc2C1	–	–	·	·	·	–
COc1ccc(S(=O)(=O)NCC(c2ccco2)N2CCOCC2)cc1OC (configuration not stated)	–	–	·	·	·	–
O=C1NN(c2cccc(Br)c2)C(=O)/C1=C\c1ccc(N2CCOCC2)cc1	?	–	·	–	·	?
CCCOC(=O)c1c(NC(=O)C2C3C=CC(C3)C2C(=O)O)sc2c1CCC(C)C2 (configuration not stated)	?	?	–	-59	–	28µM
O=C(N/N=C/c1cc(Br)cc([N+](=O)[O-])c1O)c1ccc(NC(=O)c2ccc(F)cc2)cc1	13µM	?	·	–	·	32µM
CCOC(=O)Cc1csc(N/N=C\c2cccc(Br)c2)n1	–	–	–	–	–	28µM
SMILES	BAZ2B inh	HP1b chromo inh	L3MBTL1 inh	PI5P4K alpha inh	KDM4E inh	JMJD2A Tudor inh
COc1ccc(C(CCN2CCCC2)c2c(OC)cc(OC)c3c(-c4ccccc4)cc(=O)oc23)cc1 (configuration not stated)	–	–	·	–	?	?
Cc1ccc([N+](=O)[O-])cc1-c1ccc(/C=C(\C#N)c2[nH]nc(N)c2C#N)o1	?	–	–	-55	–	?
O=C(NC1CCCCC1)C(c1cccs1)N(CCCN1CCOCC1)C(=O)c1ccc(-c2ccccc2)[nH]1 (configuration not stated)	50µM	?	–	–	?	?
Cc1ccc(-c2cc(C(=O)O)n[nH]2)s1	–	–	–	–	–	–[11.4 µM]
Cc1ccc(N2CCN(C(=O)Nc3cccc([N+](=O)[O-])c3)CC2C)cc1 (configuration not stated)	56µM	?	–[11.4 µM]	–	–	?
Fc1ccc(C2Nc3cccc4cccc(c34)N2)cc1	?	?	·	–	·	?
CCN1CCS/C1=C/C=C/C1=[N+](CC)CCS1	–	–	–	–	28µM	?
COC1=CC(=Cc2c(N)n3nc(CC(=O)N4CCOCC4)sc3nc2=O)C=C(OC)C1=O	44.7µM	–	·	-63.8	·	?

High-throughput results (PubChem)
